Several values for one entry are separate records, joined by “and”; a condition that tells them apart may be missing. Identical values can stand only once. Among all 5,500 compounds or so, about 2,000 (36%) were called active. Another 18% or so got no clear call; they are omitted. No stated cut-off is given here; in the data, active means normalized growth mostly below about 0.91 (no sharp cut-off); inconclusive means no clear call, values can overlap the other calls; inactive means mostly above about 0.92. Some of the results follow.
Assay: chemical genetic growth profiling, strain panel (AID 1159580);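 further: tested at 20 µM; growth read once vehicle control cultures reached saturation at 30 °C; 1 = growth at the plate median or of vehicle wells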
Conditions: growth OD

Measured: normalized growth

CN(C)CCC(c1ccc(Br)cc1)c1ccccn1 (centres undefined)
inactive: S. cerevisiae deletion strains, locus YKL009W, strain mrt4, stronger effect = lower value 0.99 | S. cerevisiae deletion strains, locus YKL068W, stronger effect = lower value 1.01 | S. cerevisiae deletion strains, locus YKL085W, strain MDH1 (second series), stronger effect = lower value 1.02 | S. cerevisiae deletion strains, locus YKL085W, strain MDH1, stronger effect = lower value 1.02 | S. cerevisiae deletion strains, locus YKL160W, strain elf1, stronger effect = lower value 0.981 | S. cerevisiae deletion strains, locus YKL190W, strain CNB1, stronger effect = lower value 0.995 | S. cerevisiae deletion strains, locus YKR001C, strain vps1, stronger effect = lower value 0.964 | S. cerevisiae deletion strains, locus YKR026C, strain gcn3, stronger effect = lower value 0.986 | S. cerevisiae deletion strains, locus YLL001W, strain dnm1, stronger effect = lower value 0.998 | S. cerevisiae deletion strains, locus YLL026W, stronger effect = lower value 0.987 | S. cerevisiae deletion strains, locus YLL041C, strain sdh2, stronger effect = lower value 0.981 | S. cerevisiae deletion strains, locus YLR027C, strain aat2, stronger effect = lower value 0.99 | S. cerevisiae deletion strains, locus YLR039C, strain RIC1, stronger effect = lower value 0.999 | S. cerevisiae deletion strains, locus YLR058C, strain SHM2, stronger effect = lower value 0.991 | S. cerevisiae deletion strains, locus YLR102C, strain apc9, stronger effect = lower value 0.992 | S. cerevisiae deletion strains, locus YLR113W, strain HOG1, stronger effect = lower value 1.01 | S. cerevisiae deletion strains, locus YLR221C, strain rsa3, stronger effect = lower value 0.999 | S. cerevisiae deletion strains, locus YLR258W, strain gsy2, stronger effect = lower value 0.969 | S. cerevisiae deletion strains, locus YLR262C, strain YPT6 (second series), stronger effect = lower value 0.999 | S. cerevisiae deletion strains, locus YLR262C, strain YPT6, stronger effect = lower value 1.03 | S. cerevisiae deletion strains, locus YLR268W, strain sec22, stronger effect = lower value 0.956 | S. cerevisiae deletion strains, locus YLR320W, strain mms22, stronger effect = lower value 1.03 | S. cerevisiae deletion strains, locus YLR330W, strain CHS5, stronger effect = lower value 0.992 | S. cerevisiae deletion strains, locus YLR342W, strain FKS1 (second series), stronger effect = lower value 0.985 | S. cerevisiae deletion strains, locus YLR342W, strain FKS1, stronger effect = lower value 0.986 | S. cerevisiae deletion strains, locus YLR357W, strain rsc2, stronger effect = lower value 0.972 | S. cerevisiae deletion strains, locus YLR370C, strain arc18, stronger effect = lower value 0.982 | S. cerevisiae deletion strains, locus YLR371W, strain rom2, stronger effect = lower value 0.989 | S. cerevisiae deletion strains, locus YLR384C, strain iki3, stronger effect = lower value 0.989 | S. cerevisiae deletion strains, locus YLR418C, strain cdc73, stronger effect = lower value 0.95 | S. cerevisiae deletion strains, locus YML016C, strain PPZ1, stronger effect = lower value 0.986 | S. cerevisiae deletion strains, locus YML032C, strain rad52, stronger effect = lower value 0.966 | S. cerevisiae deletion strains, locus YML120C, strain ndi1, stronger effect = lower value 0.981 | S. cerevisiae deletion strains, locus YML124C, strain tub3, stronger effect = lower value 0.987 | S. cerevisiae deletion strains, locus YMR058W, strain fet3, stronger effect = lower value 1.01 | S. cerevisiae deletion strains, locus YMR078C, strain ctf18, stronger effect = lower value 0.974 | S. cerevisiae deletion strains, locus YMR125W, strain sto1, stronger effect = lower value 0.936 | S. cerevisiae deletion strains, locus YMR129W, stronger effect = lower value 0.982 | S. cerevisiae deletion strains, locus YMR205C, strain PFK2, stronger effect = lower value 0.997 | S. cerevisiae deletion strains, locus YMR223W, strain ubp8, stronger effect = lower value 1.01 | S. cerevisiae deletion strains, locus YMR231W, strain pep5, stronger effect = lower value 0.978 | S. cerevisiae deletion strains, locus YMR263W, strain SAP30, stronger effect = lower value 0.976 | S. cerevisiae deletion strains, locus YMR307W, strain GAS1, stronger effect = lower value 1.01 | S. cerevisiae deletion strains, locus YNL067W, strain RPL9B, stronger effect = lower value 0.977 | S. cerevisiae deletion strains, locus YNL071W, strain lat1, stronger effect = lower value 0.98 | S. cerevisiae deletion strains, locus YNL128W, strain TEP1, stronger effect = lower value 0.988 | S. cerevisiae deletion strains, locus YNL153C, strain GIM3, stronger effect = lower value 0.981 | S. cerevisiae deletion strains, locus YNL175C, strain NOP13, stronger effect = lower value 1 | S. cerevisiae deletion strains, locus YNL183C, strain NPR1, stronger effect = lower value 0.942 | S. cerevisiae deletion strains, locus YNL197C, strain WHI3, stronger effect = lower value 1.01 | S. cerevisiae deletion strains, locus YNL209W, strain ssb2, stronger effect = lower value 0.993 | S. cerevisiae deletion strains, locus YNL224C, strain SQS1, stronger effect = lower value 1 | S. cerevisiae deletion strains, locus YNL233W, strain BNI4, stronger effect = lower value 0.988 | S. cerevisiae deletion strains, locus YNL248C, strain rpa49, stronger effect = lower value 0.952 | S. cerevisiae deletion strains, locus YNL250W, strain rad50, stronger effect = lower value 0.978 | S. cerevisiae deletion strains, locus YNL271C, strain bni1, stronger effect = lower value 0.984 | S. cerevisiae deletion strains, locus YNL298W, strain CLA4, stronger effect = lower value 0.985 | S. cerevisiae deletion strains, locus YNL307C, strain MCK1, stronger effect = lower value 0.989 | S. cerevisiae deletion strains, locus YNL322C, strain KRE1 (second series), stronger effect = lower value 0.971 | S. cerevisiae deletion strains, locus YNL322C, strain KRE1, stronger effect = lower value 0.991 and 1.02 | S. cerevisiae deletion strains, locus YNR049C, strain mso1, stronger effect = lower value 0.968 | S. cerevisiae deletion strains, locus YNR052C, strain pop2, stronger effect = lower value 0.989 | S. cerevisiae deletion strains, locus YOL006C, strain TOP1, stronger effect = lower value 0.973 | S. cerevisiae deletion strains, locus YOL012C, strain htz1 0.603 | S. cerevisiae deletion strains, locus YOL147C, strain pex11, stronger effect = lower value 0.983 | S. cerevisiae deletion strains, locus YOR001W, strain rrp6, stronger effect = lower value 0.986 | S. cerevisiae deletion strains, locus YOR061W, strain CKA2, stronger effect = lower value 0.99 | S. cerevisiae deletion strains, locus YOR069W, strain VPS5, stronger effect = lower value 0.992 | S. cerevisiae deletion strains, locus YOR070C, strain gyp1, stronger effect = lower value 0.99 | S. cerevisiae deletion strains, locus YOR080W, strain dia2, stronger effect = lower value 0.975 | S. cerevisiae deletion strains, locus YOR083W, strain WHI5 (second series), stronger effect = lower value 1.01 | S. cerevisiae deletion strains, locus YOR083W, strain WHI5, stronger effect = lower value 0.928 | S. cerevisiae deletion strains, locus YOR106W, strain vam3, stronger effect = lower value 0.966 | S. cerevisiae deletion strains, locus YOR136W, strain idh2, stronger effect = lower value 1 | S. cerevisiae deletion strains, locus YOR144C, strain elg1, stronger effect = lower value 0.99 | S. cerevisiae deletion strains, locus YOR184W, strain ser1, stronger effect = lower value 0.98 | S. cerevisiae deletion strains, locus YOR231W, strain MKK1, stronger effect = lower value 0.986 | S. cerevisiae deletion strains, locus YOR265W, strain rbl2, stronger effect = lower value 0.99 | S. cerevisiae deletion strains, locus YOR270C, strain vph1, stronger effect = lower value 0.981 | S. cerevisiae deletion strains, locus YOR290C, strain snf2, stronger effect = lower value 0.97 | S. cerevisiae deletion strains, locus YOR316C, strain cot1, stronger effect = lower value 0.987 | S. cerevisiae deletion strains, locus YPL051W, strain arl3, stronger effect = lower value 0.991 | S. cerevisiae deletion strains, locus YPL055C, strain LGE1, stronger effect = lower value 1 and 1.01 | S. cerevisiae deletion strains, locus YPL078C, strain atp4, stronger effect = lower value 0.985 | S. cerevisiae deletion strains, locus YPL106C, strain sse1, stronger effect = lower value 0.936 | S. cerevisiae deletion strains, locus YPL240C, strain hsp82, stronger effect = lower value 0.991 | S. cerevisiae deletion strains, locus YPL241C, strain CIN2, stronger effect = lower value 0.992 and 1.01 | S. cerevisiae deletion strains, locus YPL256C, strain CLN2, stronger effect = lower value 0.96 | S. cerevisiae deletion strains, locus YPR119W, strain clb2, stronger effect = lower value 0.998 | S. cerevisiae deletion strains, locus YPR141C, strain kar3, stronger effect = lower value 0.979 | S. cerevisiae deletion strains, locus YPR163C, strain tif3, stronger effect = lower value 0.987 | S. cerevisiae deletion strains, locus YPR167C, strain met16, stronger effect = lower value 0.987 | S. cerevisiae deletion strains, strain wtn01, stronger effect = lower value 0.95 | S. cerevisiae strains, strain wild type, stronger effect = lower value 0.987

Reference: PubChem BioAssay AID1159580 (chemical genetic matrix, 2015)
